# The supplement of paper PMC6555819
# Assays:
# Test in all cases: PBM binding z-score (relative to random genomic background probes); higher = stronger binding; sequences stand for … in GC…GCGATTGACAGCGTAGAATGAAGG
# [1] = system: RARb homodimer (NR concentration 270 nM)
# In short: (§1)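 Binding buffer was PBS pH 7.4 with 2% milk, 0.02% Triton X-100, 1 mM DTT, 0.2 mg/mL BSA and 0.4 mg/ml salmon testes DNA. In it, ligand-free nuclear receptor dimers were incubated 1 h on custom Agilent 4×180K protein-binding microarrays carrying double-stranded probes. Antibodies against each partner (one per run) detected binding, and z-scores were calculated against random background probes after regression normalization of scanned fluorescence.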
# [2] = system: RARg:RXRa (NR concentration 270 nM, RXRa partner concentration 90 nM)
# In short: as §1
# [3] = system: RARg homodimer (NR concentration 270 nM)
# In short: as §1
# [4] = system: RXRa DBDmut IVT, anti-RXR (DBD mutation: RXRa K156A/R161A, NR concentration 90 nM)
# In short: as §1
# [5] = system: RXRa homodimer (NR concentration 180 nM)
# In short: as §1
# [6] = system: THRa:RXRa (NR concentration 90 nM, RXRa partner concentration 90 nM)
# In short: as §1
# [7] = system: THRa homodimer (NR concentration 90 nM)
# In short: as §1
# [8] = system: VDR homodimer (NR concentration 270 nM)
# In short: as §1
Sequence,PBM binding z-score [1],PBM binding z-score [2],PBM binding z-score [3],PBM binding z-score [4],PBM binding z-score [5],PBM binding z-score [6],PBM binding z-score [7],PBM binding z-score [8]
ACCGAAAGGTCGACGAGGTGAGTATACACCGTTT,3.18,4.28,4.13,1.58,4.27,3.61,0.645,1.01
CCTGCTAGGTCAATGCTCAGCTAAAGCAGCTCGC,2.37,3.14,4.3,1.92,1.47,1.97,0.173,-0.26
AGTCAAAGTTTACTAGGTAACGTAAGATTCAGCT,0.795,0.885,1.46,1.44,0.16,0.591,-0.0944,0.294
TCTTGTAGATCAAAGGTTAAGAATGCCGAAGCCT,1.48,1.72,0.719,0.824,3.46,1.35,-0.308,-0.101
CCTACTGGGCCATCAGGTCAGTGATATCAACGTT,2.46,1.18,1.57,-0.413,0.552,2.19,1.78,0.319
ACAGACAGGTGATGAAGGTAACACAGGCTATCAT,0.929,0.674,0.747,-0.108,0.817,0.695,0.246,0.22
CCTACTGGGCCACGAAAGGTCGTTGATTCAGTGA,2.27,1.65,1.29,-0.0734,2.09,2.26,-0.153,0.759
ATCTCTAGGTAAAAGTTAAGTGAATCCCGAGGAT,-0.425,0.121,0.586,-0.231,0.0332,0.344,-0.106,0.265
AATACAGGGTCATCGTGGGCCAGAGTACGCACAG,3.78,5.59,4.97,3.19,6.45,4.44,1.46,3.9
GCGCCTGGGGCAAAGCAGGTTACCATAAGGTTGG,0.951,0.319,0.493,-0.424,0.237,2.96,-0.193,-0.387
ACTTTTAGTTGACTTAGGGCAACCGATACGACGC,1.37,1.1,1.22,1.12,0.756,1.64,0.763,0.282
TCCTATAGGTAAAAGGTGAAAGTCGGTGTGGTAA,1.55,1.83,0.492,1.1,2.64,1.56,0.0134,-0.175
ATATGTAGGTTAGCTGGGGCCATTCAGACTAGGC,1.17,0.84,0.74,0.565,0.845,4.13,0.768,0.832
CCGACTGGGTCAAGGTTACCATAACGCACAGCCA,3.15,3.98,4.05,0.852,3.59,2.83,1.51,1.02
ATCTCTAGGTAACGAAGTTCAGTGAATGCCGAAC,1.38,0.591,0.883,0.137,0.413,0.946,0.14,1.27
CCGACTGGGGCACGGTTACCATAACGCACAGCCA,0.696,0.548,1.13,-1.14,0.163,-0.214,-0.521,-0.442
